Structures are written as SMILES. Values joined by “and” are separate entries in the source; they are usually repeats but may differ in a detail not shown here. Identical values can stand only once. The panel holds about 79,000 compounds, 15% with a hit somewhere; the sample as a whole holds those more often. A number with no mark means an inactive call. Cut-off read from the data, not from the text of the source: active = growth inhibition above about 70%; inactive = the rest.

The nature of the assay: NCI Yeast Anticancer Drug Screen. Data for the mec2-1 strain (AID 157). The conditions noted are these: S. cerevisiae mec2-1 strain, active compounds read high; at 50.0 µM unless noted. How it is done:
Growth inhibition of yeast strains with defined genetic alterations is measured as a screen for potential anti-cancer activity. Selected strains with alterations in DNA damage repair or cell cycle control were exposed to compounds and growth inhibition was measured relative to vehicle treated controls. The strain used in this assay is mec2-1
As for `Cn1c(=O)c2[nH]c(Nc3cccc(Cl)c3)nc2n(C)c1=O`, the growth inhibition was 8.75%.

In the case of `CCCCC/C(=N\c1nc[nH]c1C(N)=O)OCC`, the growth inhibition is -12.9%.

Regarding `CN1C(=O)C/C(=C/[N+](=O)[O-])c2ccccc21`, the growth inhibition was -1.05%.

Consider `Cn1c(Nc2ccccc2)c(C=Nc2ccccc2)c(=O)n(C)c1=O`, for which the growth inhibition was 3.45%.

As to `CCCC1SCC(=O)N1c1nncs1` (stereo not given), the growth inhibition was 3.5%.

Consider `O=C(CCCN1CCC2(CC1)C(=NC1CCCCC1)NC(=O)N2c1ccccc1)c1ccc(F)cc1`, for which the growth inhibition was -3.6%.

As for `CCCCCCCOC(=O)C1(O)CCCCC1`, the growth inhibition is 1.25%.

Consider `C/C(=C\c1ccccc1)c1ccccn1`, for which the growth inhibition was -4.6% and -17.4%.

For `O=C(c1ccc(-c2ccccc2)cc1)C(O)c1ccc(-c2ccccc2)cc1` (stereo not given), the growth inhibition was 0.4%.

`O=C(O)CCSCCC(=O)O`: the growth inhibition is -2.5%.

`CCN1CCCC(C(=O)O)(c2ccccc2)CC1` (stereo not given): the growth inhibition was -11.1%.

As to `CC1CCCCN1C(=O)Nc1ccc(Cl)cc1[N+](=O)[O-]` (stereo not given), the growth inhibition was 44.2%.

As for `Cc1ccc(C(=O)c2ccc([N+](=O)[O-])cc2)cc1`, the growth inhibition was -20.4%.

For the molecule `Nc1ncnc2c1c(-c1nnc(-c3ccccc3)c(-c3ccccc3)n1)cn2C1OC(CO)C(O)C1O` (stereo not given), the growth inhibition was -2.8%.

Consider `CCc1cccc(C(C)C)c1NC(=O)C(=O)Nn1c(=S)[nH]c2ccccc2c1=O`, for which the growth inhibition is -23.1%.

On to `CC(C)(Nc1ccccc1)C(=O)OC(C)(C)C(=O)Nc1ccccc1`, for which the growth inhibition is -25.5%.

In the case of `CCCCCCCCCCCCSCCSCCCCCCCCCCCC`, the growth inhibition is 15.4%.

Consider `CCCc1onc(-c2noc(CCC)c2CC)c1CC`, for which the growth inhibition is -6.65%.

Turning to `Cc1cccc(Cl)c1NC(=O)c1c(Cl)c(Cl)c(Cl)c(Cl)c1C(=O)O`, the growth inhibition was 10.6%.

Regarding `CCCCCCCCCCCCCCCCCC(=O)N/N=C/c1cc(C(C)(C)C)c(O)c(C(C)(C)C)c1`, the growth inhibition is 13.7%.

Turning to `O=C(c1ccc(Cl)cc1)N1CCC(CCCc2ccccc2)CC1`, the growth inhibition is 3.45%.

In the case of `O=C(CN1CCCCCC1)Nc1ccc2c(c1)C(=O)c1ccc(NC(=O)CN3CCCCCC3)cc1C2=O`, the growth inhibition was 37.8%.

For the molecule `CN(C)Cc1cc(-c2c(Cl)cccc2Cl)no1`, the growth inhibition was -10.5%.

As for `CC(C)CCCC(C)[C@H]1CCC2C3CC=C4C[C@@H](OC(=O)CC(CC(=O)[O-])C(=O)[O-])CC[C@]4(C)C3CC[C@@]21C.N.N.[Pt+4]` (stereo not given in full), the growth inhibition was 13.1%.

On to `CC1(c2ccccc2)C(=O)c2ccccc2-c2ccccc21` (stereo not given), for which the growth inhibition was 48.4%.

On to `O=C(Cc1ccccc1)NCCCN(CCCCN(CCCNC(=O)Cc1ccccc1)C(=O)OCc1ccccc1)C(=O)OCc1ccccc1`, for which the growth inhibition was -11.6%.

In the case of `COc1ccc2c(c1)c(COC(C)=O)c(C)c[n+]2[O-]`, the growth inhibition is 28.8%.

Regarding `C#CCC(C(=O)OC)N(CC)CC` (stereo not given), the growth inhibition was -21.9%.

Turning to `CC1(C)CCC2=C(O1)C(=O)c1ccccc1C2=O`, the growth inhibition is -3.45%.

`CCOCCOC(=O)COc1ccccc1`: the growth inhibition is 16.4%.

As for `O=C(O)C1(F)CC1(c1ccccc1)c1ccccc1` (stereo not given), the growth inhibition was 9.7%.

`c1ccc(-c2nc3ccccc3s2)cc1`: the growth inhibition was -22.4% and -0.5%.

In the case of `O=C1NC(N2CCOCC2)=N/C1=C\c1cccs1`, the growth inhibition is 5.05%.

For the molecule `C#CCSC(=S)NNc1ccccc1`, the growth inhibition is 29.1%.

For the molecule `CCCC1N[C@H](C(=O)O)CS1` (stereo not given in full), the growth inhibition is 7.1%.

On to `CC(=O)c1ccc2c(c1)sc1ccccc12`, for which the growth inhibition was -25.3%.

Take `COc1ccc(CNC(=O)CC(C)=O)cc1`: the growth inhibition is -17.5%.

As for `O=C(C(/C=N/C(=S)NC1C(=O)Nc2ccccc21)=C(/O)c1ccccc1)c1ccccc1` (stereo not given), the growth inhibition was -0.85%.

Consider `CCOc1ccc(N=Cc2ccc3cc(C)ccc3n2)cc1`, for which the growth inhibition is -9.65%.

Take `c1cncc(C2N3CCCCC3[C@@H]3c4[nH]c5ccccc5c4CCN23)c1` (stereo not given in full): the growth inhibition was -40.5%.

Source of the values: PubChem BioAssay (NCI).
